This note sets out measurements from PubChem BioAssay (EPA / NIEHS).

A short description of experiment [1]: APR_HepG2_P-H2AX_72hr: Apredica 72-hour HepG2 Assay for H2AX Phosphorylation (AID 2282916).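 Further: phospho-histone H2A.x immunostain intensity per cell marking DNA damage.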 The following applies: imaging, actives raise or lower the signal. Summed up: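 Following 72 hr treatment with 0.39–200 uM compound, HepG2 cells were formaldehyde-fixed, permeabilized and stained for phospho-H2A.x; signal was measured by high-content imaging and fitted bidirectionally against DMSO controls.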

A short description of experiment [2]: APR_HepG2_MitoMembPot_72hr: Apredica 72-hour HepG2 Assay for Mitochondrial Membrane Potential (AID 2282917). The following applies: imaging, actives raise or lower the signal. The gist of the method: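 Membrane potential read by MitoTracker Red CMXRos (250 nM, 30 min, pre-fixation) fluorescence imaging of HepG2 after 72 hr exposure. Ten concentrations, 0.39–200 uM, duplicate wells, 0.5% DMSO; fitted in both directions against DMSO baseline.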

Experiment [3] can be described thus: APR_HepG2_MitoticArrest_72hr: Apredica 72-hour HepG2 Assay for Mitotic Arrest (AID 2282918). To be noted: high-content imaging, actives raise or lower the signal. The gist of the method:
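Read-out is phospho-histone H3 immunofluorescence with Hoechst nuclear segmentation, imaged at 20x. Human HepG2 liver cells received ten concentrations (0.39–200 uM, final DMSO 0.5% v/v) for 72 hr before fixation. Gain or loss of signal was fitted relative to DMSO.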

Experiment [4] can be described thus: APR_HepG2_MicrotubuleCSK_72hr: Apredica 72-hour HepG2 Assay for Microtubule CSK Stabilty (AID 2282919). The following applies: HepG2 microtubule cytoskeleton, high-content imaging, actives raise or lower the signal. The gist of the method:
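Read-out is tubulin fluorescence intensity from high-content imaging of HepG2 cells, with nuclei identified by Hoechst 33342. Treatment lasts 72 h at 0.39–200 uM, and curves are fitted bidirectionally against the DMSO negative control.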

The nature of experiment [5]: APR_HepG2_StressKinase_72hr: Apredica 72-hour HepG2 Assay for Stress Kinase (AID 2282921). To be noted: HepG2 stress kinase (phospho-c-Jun) imaging, actives raise or lower the signal. The gist of the method: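 Fluorescence intensity of Cy3-tagged anti-phospho-c-Jun antibody, quantified per cell from Hoechst-defined nuclei across six images per well, served as the read-out following 72 h exposure (0.39–200 uM, 0.5% v/v DMSO).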

Experiment [6] is described as follows: APR_HepG2_StressKinase_24hr: Apredica 24-hour HepG2 Assay for Stress Kinase (AID 2282922). To be noted: HepG2 stress kinase (phospho-c-Jun) imaging, actives raise or lower the signal. The gist of the method: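 HepG2, 24 hr dosing, 0.39–200 uM in duplicate, 0.5% DMSO; formaldehyde fix (3.7%), 0.5% Triton X-100; anti-phospho-c-Jun + Cy3 secondary, Hoechst counterstain; ArrayScan imaging; bidirectional curve fit vs DMSO baseline.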

The nature of experiment [7]: APR_HepG2_p53Act_72hr: Apredica 72-hour HepG2 Assay for p53 Activation (AID 2282923).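 Further: average cellular p53 protein immunofluorescence intensity in HepG2 cells.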 The following applies: high-content imaging, actives raise or lower the signal. The gist of the method:
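HepG2 monolayers receive test compounds in duplicate at ten concentrations (0.39 through 200 uM) for 72 hr. They are then formaldehyde-fixed, antibody-labelled for p53, Hoechst-stained and imaged, with activity fitted bidirectionally versus DMSO.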

The nature of experiment [8]: APR_HepG2_MitoMass_72hr: Apredica 72-hour HepG2 Assay for Mitochondrial Mass (AID 2282924).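 Further: MitoTracker Red CMXRos stain intensity per cell imaged as mitochondrial mass.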 The following applies: high-content imaging, actives raise or lower the signal. Summed up: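 HepG2, 72 hr cmpd, 10 conc 0.39–200 uM in dup, DMSO 0.5% v/v. MitoTracker Red CMXRos 250 nM 30 min pre-fix; formaldehyde 3.7% fix 30 min RT. HCS imaging, gain/loss fit vs DMSO.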
Experiment [9] can be described thus: APR_HepG2_NuclearSize_72hr: Apredica 72-hour HepG2 Assay for Nuclear Size (AID 2282925). To be noted: high-content imaging, actives raise or lower the signal. The gist of the method:
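HepG2; cpd 0.39–200 uM, 10 conc, duplicate; 72 h; DMSO 0.5% v/v; fix 3.7% formaldehyde 30 min RT; Triton permeabilization; Hoechst 2 ug/mL; HCS imaging 20x; nuclear diameter; gain/loss fit vs DMSO.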

Experiment [10] is described as follows: ATG_CRE_CIS: Attagene CIS-FACTORIAL HepG2 Assay for human cAMP Responsive Element (CRE) binding protein 3 (AID 2282926). The following applies: HepG2 CRE cis-reporter, Attagene multiplexed mRNA; actives raise or lower the signal. The gist of the method:
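Human liver HepG2, transient MRTU transfection, 24 h compound exposure. Total RNA → oligo(dT) RT → PCR → 6-FAM primer extension → HpaI cut → CE. Activity called both directions vs DMSO.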

Experiment [11] concerns the target CCAAT/enhancer-binding protein beta (Homo sapiens) (UniProt P17676). Kind of experiment: ATG_C_EBP_CIS: Attagene CIS-FACTORIAL HepG2 Assay for human CCAAT/Enhancer Binding Protein (C/EBP) beta (AID 2282927). To be noted: HepG2 Attagene cis-factorial transcription factor reporter; actives raise or lower the signal. Summed up:
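Changes in reporter mRNA, rather than exogenous chimeric receptor activity, reflect native C/EBP signalling in transfected HepG2 cells dosed for 24 h; transcripts are detected by RT-PCR and capillary electrophoresis.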

A short description of experiment [12]: ATG_CMV_CIS: Attagene CIS-FACTORIAL HepG2 Assay for human CMV (Internal Marker) (AID 2282928).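 Further: endpoint acts as a background internal control marker rather than a target.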 To be noted: HepG2 CMV promoter reporter, transcription factor profiling; actives raise or lower the signal. The gist of the method: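 After transient transfection of HepG2 with reporter transcription units driven by cis-regulatory promoters, cells receive test chemical for 24 h. Labeled reporter amplicons, digested with HpaI, are sized and quantified by capillary electrophoresis against DMSO.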

Experiment [13] is described as follows: ATG_DR4_LXR_CIS: Attagene CIS-FACTORIAL HepG2 Assay for human Liver X Receptor (LXR), DR4 submotif (AID 2282929). The following applies: HepG2 Attagene DR4 cis-reporter, mRNA transcription; actives raise or lower the signal. Summed up:
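The endpoint is DR4-element-driven reporter transcripts after 24 h chemical exposure of transfected HepG2 cells. These were measured via RT-PCR and capillary electrophoresis, and gain or loss of signal was fitted relative to DMSO controls.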

Experiment [14] addresses Aryl hydrocarbon receptor (Homo sapiens) (UniProt P35869). Kind of experiment: ATG_Ahr_CIS: Attagene CIS-FACTORIAL HepG2 Assay for human Aryl Hydrocarbon Receptor (Ahr) (AID 2282930). The following applies: HepG2 AhR cis-factorial reporter transcription; actives raise or lower the signal. The gist of the method:
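HepG2, transient MRTU (cis) transfection, 24 h exposure. RNA → cDNA → PCR → 6-FAM primer extension → HpaI 2 h 37 C → CE. Fit: bidirectional, DMSO baseline.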

Experiment [15] in a line: ATG_AP_1_CIS: Attagene CIS-FACTORIAL HepG2 Assay for human Activator Protein 1 (AP-1) (AID 2282931). To be noted: HepG2 Attagene cis-factorial AP-1 reporter mRNA; actives raise or lower the signal. Summed up:
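Readout is reporter transcript level from endogenous transcription factor activity, quantified by RT-PCR with fluorescent primer extension and capillary electrophoresis. Transiently transfected HepG2 cells, 24 h exposure. Curves fitted both directions versus DMSO.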

Experiment [16] is described as follows: ATG_AP_2_CIS: Attagene CIS-FACTORIAL HepG2 Assay for human Activator Protein 2 (AP-2) (AID 2282932). The following applies: HepG2 AP-2 cis-reporter, Attagene transcription factor profiling; actives raise or lower the signal. The gist of the method:
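Step one: transient transfection of HepG2 with reporter transcription units. Step two: 24 h chemical exposure. Step three: RNA extraction, RT-PCR, labelled fragment analysis by capillary electrophoresis; DMSO serves as baseline.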

The target in experiment [17] is Retinoic acid receptor alpha (Homo sapiens) (UniProt P10276). The experiment can be described thus: ATG_DR5_RAR_CIS: Attagene CIS-FACTORIAL HepG2 Assay for human Retinoic Acid Receptor Alpha (RARE), DR5 submotif (AID 2282934).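 On AC50: reporter responds to endogenous RAR alpha beta and gamma in HepG2 not RARA alone.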 The following applies: HepG2 Attagene cis-factorial RARE DR5 reporter, mRNA; actives raise or lower the signal. The gist of the method:
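HepG2, transient cis-reporter transfection, 24 h exposure. mRNA readout: RT-PCR, FAM label, HpaI cut, capillary electrophoresis. DMSO baseline, gain/loss fitting.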

For experiment [18], the target named is Transcription factor E2F1 (Homo sapiens) (UniProt Q01094). Kind of experiment: ATG_E2F_CIS: Attagene CIS-FACTORIAL HepG2 Assay for human E2F Transcription Factor 1 (AID 2282935). To be noted: HepG2 Attagene cis-reporter, E2F reporter RNA transcripts; actives raise or lower the signal. Summed up:
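Total RNA from 24 h-treated, reporter-transfected HepG2 cells undergoes DNase I treatment, oligo(dT) reverse transcription, PCR and 6-FAM primer extension before capillary electrophoresis.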

Experiment [19] in a line: APR_HepG2_P-H2AX_24hr: Apredica 24-hour HepG2 Assay for H2AX Phosphorylation (AID 2282920). The following applies: high-content imaging, actives raise or lower the signal. Summed up: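 HepG2, 24 hr, cpd 0.39–200 uM (10 conc, duplicate), DMSO 0.5% v/v final. Fix 3.7% formaldehyde, Triton X-100 permeabilize, anti-phospho-H2A.x 1:200 + Hoechst 2 ug/mL. Imaged, bidirectional fit vs DMSO.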

Experiment [20] is described as follows: ATG_BRE_CIS: Attagene CIS-FACTORIAL HepG2 Assay for human Bone Morphogenetic Protein (BMP) Response Element (BRE) (AID 2282933). To be noted: HepG2 BMP response element reporter, Attagene transcription factor profiling; actives raise or lower the signal. The gist of the method:
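HepG2 cells transiently transfected with multiplexed cis-element reporter units were dosed with chemical for 24 h. Reporter mRNA was measured by RT-PCR with fluorescent labelling, HpaI digestion and capillary electrophoresis; bidirectional fitting relative to DMSO.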

Where “and” joins values, the source holds several entries; their conditions need not be identical. Identical values can stand only once. Some compounds were tested as several samples or in several runs, with calls that do not always agree. Calls of active or inactive are those of the source. How the source made its calls: active means hit-call score of the fitted dose curve at least 0.9, where 1 is the maximum; inactive means score below 0.9.

What is called AC50 is the concentration giving half of the maximal activity seen.

Sequence of Aryl hydrocarbon receptor (Homo sapiens) (P35869 whole entry, looked up): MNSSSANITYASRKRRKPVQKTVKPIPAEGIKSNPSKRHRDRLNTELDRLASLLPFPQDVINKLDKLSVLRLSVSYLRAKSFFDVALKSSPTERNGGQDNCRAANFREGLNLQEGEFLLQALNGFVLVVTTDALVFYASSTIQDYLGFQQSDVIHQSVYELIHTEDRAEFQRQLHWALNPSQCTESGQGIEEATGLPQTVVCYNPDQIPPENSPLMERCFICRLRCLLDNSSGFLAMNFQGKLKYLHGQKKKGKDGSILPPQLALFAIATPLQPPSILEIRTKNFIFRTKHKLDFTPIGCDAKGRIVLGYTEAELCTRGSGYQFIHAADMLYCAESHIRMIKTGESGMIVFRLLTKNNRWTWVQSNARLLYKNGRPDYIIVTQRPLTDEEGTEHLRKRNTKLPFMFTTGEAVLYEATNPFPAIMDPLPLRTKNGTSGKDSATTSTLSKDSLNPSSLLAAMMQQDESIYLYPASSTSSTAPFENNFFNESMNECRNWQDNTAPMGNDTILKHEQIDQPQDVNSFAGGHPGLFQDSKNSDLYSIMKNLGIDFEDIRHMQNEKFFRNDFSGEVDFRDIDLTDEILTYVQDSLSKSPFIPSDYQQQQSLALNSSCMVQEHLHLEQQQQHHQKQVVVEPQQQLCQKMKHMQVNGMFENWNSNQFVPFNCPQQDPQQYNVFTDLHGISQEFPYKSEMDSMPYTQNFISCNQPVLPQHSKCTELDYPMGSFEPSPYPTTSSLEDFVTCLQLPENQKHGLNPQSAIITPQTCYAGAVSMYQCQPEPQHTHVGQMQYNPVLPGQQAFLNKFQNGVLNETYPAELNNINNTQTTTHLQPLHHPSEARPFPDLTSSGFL
Sequence of Transcription factor E2F1 (Homo sapiens) (Q01094 whole entry, looked up): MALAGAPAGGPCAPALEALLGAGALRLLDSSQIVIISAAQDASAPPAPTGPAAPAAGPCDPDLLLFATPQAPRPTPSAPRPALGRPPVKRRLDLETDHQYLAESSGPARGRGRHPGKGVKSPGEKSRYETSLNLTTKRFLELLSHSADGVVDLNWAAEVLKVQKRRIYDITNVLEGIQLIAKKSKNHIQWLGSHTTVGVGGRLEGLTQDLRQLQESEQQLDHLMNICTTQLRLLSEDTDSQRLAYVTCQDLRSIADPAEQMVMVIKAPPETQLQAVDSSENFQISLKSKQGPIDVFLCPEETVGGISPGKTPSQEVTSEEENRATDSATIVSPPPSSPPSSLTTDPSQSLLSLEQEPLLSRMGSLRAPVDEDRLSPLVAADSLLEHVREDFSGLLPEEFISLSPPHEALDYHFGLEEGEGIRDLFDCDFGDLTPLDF
Sequence of Retinoic acid receptor alpha (Homo sapiens) (P10276 whole entry, looked up): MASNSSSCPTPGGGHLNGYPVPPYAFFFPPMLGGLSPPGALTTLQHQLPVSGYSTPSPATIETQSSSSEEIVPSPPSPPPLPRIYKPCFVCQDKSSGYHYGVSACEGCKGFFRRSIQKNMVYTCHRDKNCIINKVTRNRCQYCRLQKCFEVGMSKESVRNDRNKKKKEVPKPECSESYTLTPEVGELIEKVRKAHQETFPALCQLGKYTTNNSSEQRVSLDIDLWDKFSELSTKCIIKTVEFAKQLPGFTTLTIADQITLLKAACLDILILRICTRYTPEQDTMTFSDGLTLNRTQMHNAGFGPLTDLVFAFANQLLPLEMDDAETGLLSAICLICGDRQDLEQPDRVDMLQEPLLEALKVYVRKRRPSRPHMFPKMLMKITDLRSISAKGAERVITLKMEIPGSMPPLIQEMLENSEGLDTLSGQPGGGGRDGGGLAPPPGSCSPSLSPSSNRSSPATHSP
Sequence of CCAAT/enhancer-binding protein beta (Homo sapiens) (P17676 whole entry, looked up): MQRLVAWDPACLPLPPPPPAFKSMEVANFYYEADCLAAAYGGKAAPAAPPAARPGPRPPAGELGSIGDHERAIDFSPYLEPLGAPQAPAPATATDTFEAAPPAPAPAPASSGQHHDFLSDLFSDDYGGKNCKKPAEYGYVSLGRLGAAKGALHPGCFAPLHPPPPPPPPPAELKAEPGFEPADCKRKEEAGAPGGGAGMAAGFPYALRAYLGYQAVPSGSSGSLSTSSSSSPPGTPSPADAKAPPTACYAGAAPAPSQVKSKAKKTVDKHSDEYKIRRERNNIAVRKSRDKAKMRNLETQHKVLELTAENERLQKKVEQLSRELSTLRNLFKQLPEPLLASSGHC

Take `CC(C)(c1ccccc1)c1ccc(O)cc1`: the AC50 in experiment [1] was 97 µM (active); in experiment [10], 33.4 µM (active) and 38.9 µM (active); in experiment [11], 46.6 µM (active); in [12], 23.8 µM (active) and 38.4 µM (active) and 43 µM (active); in experiment [13], 40.4 µM (active) [middle of 4 runs]; in experiment [15] it was 45.8 µM (active) [middle of 4 runs]. Moreover, the half-maximal activity concentration (AC50) in experiment [16] was 33.4 µM (active); in experiment [17], 1.8 µM (active) and 11.7 µM (active); in experiment [18], 56.3 µM (active). The outcome in experiment [2], in [3], in experiment [4], in experiment [5], in experiment [6] and in experiment [7] was inactive. Also, the outcome in experiment [8], in experiment [9], in experiment [10], in experiment [11], in [12] and in experiment [14] was inactive. Also, the compound was called inactive in experiment [16], in experiment [17] and in [18].
Regarding `Clc1ccc(Cl)cc1`, the outcome in experiment [1], in [2], in experiment [3], in [4], in experiment [19] and in [5] was inactive. Moreover, the result in [6], in [7], in [8], in experiment [9], in experiment [10] and in [11] was inactive. The compound was classed as inactive in [12], in experiment [13], in [14], in experiment [15], in experiment [16] and in experiment [20]. Further, the result in experiment [17] and in experiment [18] was inactive.
As to `C[C@]12CCC(=O)C=C1CC[C@@H]1[C@@H]2CC[C@@]2(C)[C@H]1CC[C@]2(C)O`, the outcome in [1], in [2], in experiment [3], in experiment [4], in experiment [19] and in experiment [5] was inactive. Further, the compound was called inactive in [6], in experiment [7], in experiment [8], in experiment [9], in experiment [10] and in experiment [11]. The outcome in experiment [12], in experiment [13], in [14], in experiment [15], in experiment [16] and in experiment [17] was inactive. Moreover, in [18], the outcome was inactive. In addition, the AC50 is 163 µM (active) in experiment [13], 114 µM (active) in [15] and 33.9 µM (active) in experiment [16].
Consider `Oc1ccc(C(c2ccc(O)cc2)(C(F)(F)F)C(F)(F)F)cc1`, for which the result in experiment [1], in [2], in [3], in experiment [4], in experiment [5] and in experiment [6] was inactive. The compound was called inactive in [7], in experiment [8], in [9], in [10], in experiment [11] and in experiment [12]. In addition, the call in experiment [13], in [14], in [16] and in experiment [18] was inactive. Further, the AC50 is 11.1 µM (active) and 18.5 µM (active) in experiment [10]; 7.18 µM (active) and 8.05 µM (active) in [12]; 11.1 µM (active) and 12.8 µM (active) and 8.79 µM (active) in experiment [13]; 11.1 µM (active) and 5.94 µM (active) and 13.3 µM (active) in [14]; 11.1 µM (active) [middle of 4 runs] in experiment [15].
